Reference: PubChem BioAssay AID435005 (Broad Institute, 2010)
Among all 300,000 compounds or so, about 2,400 (0.8%) were called active. The list comes from a sample in which actives are over-represented; it also holds similar structures and randomly drawn compounds. Values without a mark were called inactive.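 Rule for the calls: active = Every replicate reaches about 75%, or at least half do and their mean reaches it too (limit read from the data); inconclusive = At least half of replicates reach the limit but their mean does not; inactive = Under half of replicates reach the limit.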

Assay: inhibitors of cytokine-induced beta cell apoptosis, primary screen, luminescence (AID 435005);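 note: 0% = cytokine-treated negative control wells and 100% = positive control rescue; higher means more ATP so stronger rescue from cytokine killing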
Settings: INS-1E cytokine-induced death, ATP luminescence, 48 h; stronger effect = higher value; percent of positive-control rescue, neutral wells zero; concentration not given here

Row | Structure (SMILES) | protection from apoptosis
1 | Cc1ccc(S(=O)(=O)N2CCN(c3ncnc4ccccc34)CC2)cc1 | 102% (active)
2 | CCOc1cc(N2CCOCC2)c(OCC)cc1NC(=O)COc1cccc2cccnc12 | 102% (active)
3 | O=C(c1ccc(OC2CCN(Cc3ccccn3)CC2)cc1)N1CCCCCC1 | -1.86%
4 | Cn1cncc1C#Cc1c(-c2ccsc2)sc2ccccc12 | -6.24%
5 | S=c1[nH]nc(-c2cc(-c3ccccc3)n[nH]2)n1/N=C/c1c2ccccc2cc2ccccc12 | 10.1%
6 | Cc1cccc(-n2ncc3c(=O)[nH]c(SCC(=O)Nc4cc(C)on4)nc32)c1 | 1.12%
7 | Cc1nc2ccc(NC(=O)c3cccc(S(=O)(=O)N4CCOCC4)c3)cc2s1 | -1.06%
8 | CCOC(=O)c1c(-c2ccc(C)cc2)csc1/N=C(\C)C1=C(O)c2ccccc2C1=O | -5.12%
9 | C=CCC[C@@H](Cc1ccc(F)cc1)C(=O)OC[C@@H](C)NC(=O)[C@H](CC=C)CC(=O)N(CCO)Cc1ccccc1 | -3.2%
10 | CCOC(=O)Cn1c(-c2cccnc2Cl)nc2ccccc21 | -2.69%
11 | CN(C)CCCN(C(=O)c1ccc(S(=O)(=O)N2CCCc3ccccc32)cc1)c1nc2ccc(F)cc2s1 | -11.6%
12 | CN(CC(=O)NCC(c1ccccc1)N1CCCC1)S(=O)(=O)c1ccc(Cl)cc1 (stereo unspecified) | -2.83%
13 | Cc1cc(=O)[nH]c(SCC(=O)N2c3ccccc3CC2C)n1 (stereo unspecified) | -8.13%
14 | O=C(NCCOc1cccnc1)c1ccc(OC2CCN(Cc3ccccn3)CC2)cc1 | 120% (active)
15 | Nc1nonc1-n1nnc(C(=O)N/N=C/c2cc(Br)ccc2O)c1CSC1=NCCS1 | 86.6% (active)
16 | CCS(=O)(=O)c1ccc2oc(SCC(=O)N3c4ccccc4CC3C)nc2c1 (stereo unspecified) | -3.73%
17 | Fc1ccc(/C=N/Nc2nc(-c3cccnc3)nc3ccccc23)cc1 | 12.4%
18 | Clc1cccc(CN2COc3c(cc(Cl)c4cccnc34)C2)c1 | 85.5% (active)
19 | Cc1ccc(-n2nc3cc(C)c(NC(=O)c4cccnc4)cc3n2)cc1 | -1.41%
20 | Cc1ccc(NC(=O)/C(=C/c2ccc([N+](=O)[O-])cc2)NC(=O)c2ccccc2)cc1 | -0.596%
21 | Cc1ccc(S(=O)(=O)N(C)C)cc1NC(=O)CN1c2cccc3cccc(c23)S1(=O)=O | -0.228%
22 | CCC(CO)Oc1cc(NC(=O)c2cccc3ccccc23)c2ncn(C(C)C)c2c1 (stereo unspecified) | 4.17%

Row | Structure (SMILES) | protection from apoptosis
23 | C[C@@H]1CN([C@@H](C)CO)C(=O)c2cc(NC(=O)C3CC3)ccc2O[C@H]1CN(C)C | 0.593%
24 | CCOc1ccc(S(=O)(=O)N2CCCCC2)cc1NC(=O)CN1CCCC1c1cccs1 (stereo unspecified) | 108% (active)
25 | COc1ccc(-c2nc3cnccn3c2NC2CCCCC2)cc1-c1cccc(Cl)c1 | -8.81%
26 | COC(=O)C1=C(C)N(Cc2ccccc2)C(=NCCCOC(C)C)N[C@H]1c1ccccc1 | 11.4%
27 | O=C(NNS(=O)(=O)c1c(F)cc(F)c(Cl)c1F)C12CC3CC(CC(C3)C1)C2 | -12%
28 | Cc1cc(N/N=C\c2ccc(Br)cc2)nc(-n2nc(C)cc2C)n1 | 101% (active)
29 | CCOCCCNc1nc(-c2ccccc2)nc2ccccc12 | 4.15%
30 | COc1cccc2sc3cc(NCC[C@@H]4CCCN4C)ccc3c(=O)c12 | -2.22%
31 | Nc1ccc(Nc2ccccc2)cc1 | 78% (active)
32 | O=C(COc1ccccc1F)NNC(=O)c1cc(Br)ccc1Cl | 4.16%
33 | COc1ccc(-c2nn(-c3ccccc3)cc2/C=N/Nc2ccccn2)cc1OC | 59.9%
34 | COc1ccc(N2CCN(C(C)=C3C(=O)c4ccccc4C3=O)CC2)cc1 | -2.02%
35 | CC(=O)NCCC(=O)Nc1nc(-c2ccc3c(c2)OCCO3)cs1 | -3.86%
36 | COc1ccc(N(C(=O)c2cccnc2)S(=O)(=O)c2ccc3c(c2)n(C)c(=O)n3C)cc1 | -8.54%
37 | C[C@H](CO)N1C[C@H](C)[C@@H](CN(C)C(=O)NC2CCCCC2)Oc2ccc(NC(=O)c3ccncc3)cc2C1=O | -8.1%
38 | Cc1cc(C(=O)NNC(=O)c2ccccc2O)c(C)o1 | -1.18%
39 | CN(C)C(CNC(=O)c1ccc(OCc2cn3ccccc3n2)cc1)c1ccco1 (stereo unspecified) | 0.439%
40 | Cc1cc(C)nc(N/N=C/c2ccc([N+](=O)[O-])o2)n1 | -3.24%
41 | C=CCC[C@H](Cc1ccc(F)cc1)C(=O)OC[C@H](C)NC(=O)[C@H](CC=C)CC(=O)N(CCO)Cc1ccccc1 | 2.93%
42 | CCOC(=O)c1cnc(-c2ccccc2)nc1Oc1ccc(C)cc1 | -3.84%
43 | COc1cc(NC(=O)c2ccccc2NS(=O)(=O)c2ccc(Cl)s2)cc(OC)c1 | 111% (active)
44 | Clc1ccc(N/N=C/c2cccs2)nn1 | -1.26%

Row | Structure (SMILES) | protection from apoptosis
45 | COCCN(Cc1ccccc1)C(=O)Cc1ccc(S(=O)(=O)N2CCOCC2)s1 | -6.29%
46 | O=C(CN1C(=O)NC2(CCCCCC2)C1=O)NCc1ccc(F)cc1 | -3.82%
47 | CN(c1ccccc1)S(=O)(=O)c1cccc(NC(=O)Cc2ccc(Cl)cc2)c1 | 14.2%
48 | CCOC(=O)N1CCN(C(c2cccnc2)c2ccc3cccnc3c2O)CC1 (stereo unspecified) | 35.8%
49 | Nc1nonc1-n1nnc(C(=O)N/N=C/c2ccccc2O)c1CN1CCCC1 | 77.1% (active)
50 | O=C(C[C@H]1C/C=C\C[C@@H](NC(=O)OCC2c3ccccc3-c3ccccc32)C(=O)O[C@@H](c2ccccc2)CNC1=O)N[C@H](CO)Cc1ccccc1 | 54.4%
51 | CCOC(=O)COc1ccc([N+](=O)[O-])cc1 | -8.02%
52 | CN(C)S(=O)(=O)c1cccc(NC(=O)COc2ccc3ccccc3c2)c1 | -1.11%
53 | O=C(CC(O)(C(F)(F)F)C(F)(F)F)Nc1ccc(Cl)c(Cl)c1 | 105% (active)
54 | COc1ccc(NC(=O)CN(C)CC(=O)Nc2cccc(C(F)(F)F)c2)cc1 | -3.94%
55 | O=C(Nc1ccon1)c1nc[nH]c1C(=O)NCc1ccccc1 | 2.59%
56 | Cc1cc(C)cc(OCC(=O)Nc2ccc(N3CCOCC3)cc2N2CCOCC2)c1 | 1.95%
57 | C=CC[C@@H](CC(=O)N[C@H](CO)Cc1ccccc1)C(=O)N[C@@H](COC(=O)[C@@H](CC=C)Cc1ccc(F)cc1)Cc1c[nH]c2ccccc12 | 2.3%
58 | O=C(COC(=O)c1ccccn1)NNC(=O)c1ccc(Br)cc1 | -13.1%
59 | CCN(CC)C(=O)[C@H]1CC(CC(=O)NCc2ccco2)C(=O)N2CCc3c([nH]c4ccccc34)[C@]12C (stereo partly specified) | -1.53%
60 | O=C(NCC#CCSc1nnc(-c2cccc3ccccc23)o1)c1cccs1 | 109% (active)
61 | C/C(=N\NC(=O)c1ccccc1C)c1ccc(N2CCOCC2)cc1 | -16.8%
62 | CC(C)OCCCNc1ncnc2c1[nH]c1ccc(F)cc12 | 104% (active)
63 | COc1cc(Cl)c(C)cc1NC(=O)CSc1nnc(CN2CCCC2)o1 | 2.22%
64 | O=C1C=C(c2cc(C(F)(F)F)cc(C(F)(F)F)c2)C[C@@H](c2ccc3c(c2)OCO3)C1 | 7.25%
65 | Cc1ccc(S(=O)(=O)N2[C@@H](c3ccc(Br)cc3)C(C(=O)O)=C[C@H]2CC2CCCC2)cc1 | -9.97%
66 | COc1ccc2cc1Oc1ccc(cc1)C[C@H]1c3cc(c(OC)cc3CCN1C)Oc1c(O)c(OC)cc3c1[C@H](C2)N(C)CC3 | 98.5% (active)

Row | Structure (SMILES) | protection from apoptosis
67 | COc1ccccc1/C=N\Nc1cc(C)nc(-n2nc(C)cc2C)n1 | 85.5% (active)
68 | C/C(CC(=O)Nc1ccc(N(C)C)cc1)=N\NC(=O)c1ccccc1F | 1.37%
69 | COc1ccc(-c2c(C#Cc3ccsc3)c3cc(-c4ccc(CN5CCOCC5)cc4)ccc3n2C)cc1 | -5.34%
70 | COc1ccc2c(c1)CCNC2Cc1ccc(OC)c(O)c1 (stereo unspecified) | -7.35%
71 | O=C(Nc1nc2c(F)cc(F)cc2s1)C1COc2ccccc2O1 (stereo unspecified) | 8.45%
72 | CCN1/C(=C\c2ccc3ccccc3[n+]2CC)Sc2cc(C)ccc21 | 106% (active)
73 | Cc1cc2nc(-c3ccc(NC(=O)c4cccnc4)cc3)oc2cc1C | 104% (active)
74 | O=C(CC1SCCNC1=O)Nc1ccc(Cl)c(Cl)c1 (stereo unspecified) | 0.331%
75 | C[C@H]1COC(=O)[C@H](CC(=O)OC(C)(C)C)C/C=C\C[C@@H](CC(=O)N[C@H](CO)Cc2ccccc2)C(=O)N1 | 0.417%
76 | Cc1ccc(CNC(=O)COc2ccc(S(=O)(=O)NC(C)C)cc2)cc1 | -8.98%
77 | O=C(CN1CCc2ccccc2C1)Nc1cccc(S(=O)(=O)N2CCOCC2)c1 | 0.0837%
78 | CCOC(=O)c1c(NC(=O)c2ccc(S(=O)(=O)N(C)CC3CCCO3)cc2)sc2c1CC(C)(C)NC2(C)C (stereo unspecified) | 25.6%
79 | C=CCC[C@H](Cc1ccc(F)cc1)C(=O)OC[C@@H](Cc1c[nH]c2ccccc12)NC(=O)[C@H](CC=C)CC(=O)N[C@H](CO)Cc1ccccc1 | -1.63%
80 | Cc1ccc2c(c1)NC(=O)[C@@]1(C)[C@@H](c3ccccc3)[C@H]3COc4ccc(Cl)cc4[C@@H]3N1C2=O | -5.63%
81 | CCc1ccc(OCC2c3cc(OC)c(OC)cc3CCN2C(C)=O)cc1 (stereo unspecified) | -2.37%
82 | Cc1ccc(S(=O)(=O)Nc2nc(C)cc(N/N=C/c3ccc(O)cc3)n2)cc1 | -0.0503%
83 | Cc1c(CC(=O)NCCCCCC(=O)O)c(=O)oc2cc3occ(-c4ccccc4)c3cc12 | -7.43%
84 | CC(=O)NC(=S)Nc1ccc(NC(=O)c2cccnc2)cc1 | -1.43%
85 | O=C(Cn1cnc2c(OCc3ccccc3)ncnc21)NCc1nc2ccccc2[nH]1 | -9.45%
86 | O=C(Cc1ccccc1)Nc1ccc(NC(=O)c2cccnc2)cc1 | -0.0371%
